PubChem BioAssay (EPA / NIEHS)
Several values for one entry are separate records, joined by “and”; a condition that tells them apart may be missing. Equal entries are not always repeated. More than one record can exist for a structure, and the calls need not agree. Activity calls are given as the source filed them. Rule for the calls: active = hit-call score of the fitted dose curve at least 0.9, where 1 is the maximum; inactive = score below 0.9.

Read-out: Thrombomodulin, THBD (gene 7056)
Assay: BSK_3C_Thrombomodulin: BioMAP Diversity Plus: 3C Assay for Thrombomodulin Biomarker Activity (AID 2283029)
Conditions: primary human endothelial cells (HUVEC); actives raise or lower the signal
Procedure: BSK_3C is a cell-based, multiplexed-readout assay that uses umbilical vein endothelium, a human vascular primary cell, with measurements taken at 24 hours after chemical dosing in a 96-well plate.BSK_3C_Thrombomodulin is an assay component measured in the BSK_3C assay. It measures Thrombomodulin antibody related to regulation of gene expression using ELISA technology.Data from the assay component BSK_3C_Thrombomodulin was analyzed into 1 assay endpoint. This assay endpoint, BSK_3C_Thrombomodulin, was analyzed with bidirectional fitting relative to DMSO as the negative control and baseline of activity. Using a type of binding reporter, gain or loss-of-signal activity can be used to understand changes in the signaling as they relate to the gene THBD. Furthermore, this assay endpoint can be referred to as a primary readout, because this assay has produced multiple assay endpoints where this one serves a signaling function. To generalize the intended target to other relatable targets, this assay endpoint is annotated to the gpcr intended target family, where the subfamily is rhodopsin-like receptor.
The levels of cell surface (or secreted, indicated by the prefix "s") biomarker endpoints were measured by ELISA. Overt cytotoxicity to cells in confluent adherent cultures (all systems other than the BT system) was assessed by measuring total protein levels using sulforhodamine B (SRB) staining in parallel cultures at the time of biomarker measurements, indicated as SRB endpoints. For proliferation assays for adherent cell types, individual cell types are cultured at sub-confluence and relative cell numbers quantified by SRB staining at time points optimized for each system (48 h: 3C and CASM3C systems; 72 h: BT and HDF3CGF systems; 96 h: SAg system). SRB was performed by staining cells with 0.1% SRB after fixation with 10% TCA and reading wells at 560 nm.Viability and proliferation of PBMC (T cells) was quantified by Alamar Blue reduction for the SAg and BT systems. For PBMC viability (referred to as PBMC Cytotoxicity within the assay endpoint names), cells were plated (75,000/well in a 96-well plate) and then chemical samples added for 1 h before addition of activators, SEB and TSST-1 (20 ng/mL final concentration each). Cells were incubated for 90 h. Then, Alamar Blue (20 uL/well) (Invitrogen, Cat DAL1100) was added for 6 h, and the plates were read with a fluorescence microplate reader at 546/580 nm (excitation/emission). For PBMC proliferation, cells were plated and activated as above but incubated for only 16 h prior to addition of Alamar Blue. Plates were read after 6 h.

Compound | outcome | AC50
C=C(C)C(=O)OCCOCCOCCOC(=O)C(=C)C | inactive | 
O=CN1CCOCC1 | inactive | 
C=C(C)C(=O)OCCOCCOCCOCCOC(=O)C(=C)C | inactive | 
CC(=O)C1(C)CC2=C(CCCC2(C)C)CC1C (stereo not given) | inactive | 
c1ccc(CCc2ccccc2)cc1 |  | 20 µM (active)
CSCCC=O | inactive | 
c1ccc2cc(Nc3ccc(Nc4ccc5ccccc5c4)cc3)ccc2c1 | inactive | 
O=C1OC2(c3ccccc31)c1ccc(O)c(Br)c1Oc1c2ccc(O)c1Br |  | 20 µM (active)
CCCCCC(C=O)=Cc1ccccc1 | inactive | 
CC(C=O)Cc1ccc(C(C)(C)C)cc1 (stereo not given) | inactive | 
IC(I)I | inactive | 
CCN(CC)C(=O)N(CC)CC | inactive | 
CCC(C)c1cc([N+](=O)[O-])cc([N+](=O)[O-])c1OC(=O)OC(C)C (stereo not given) |  | 20 µM (active)
Oc1c(Cl)cc(Cl)c(Cl)c1Cc1c(O)c(Cl)cc(Cl)c1Cl | inactive | 
O=C1OC[C@H](Cc2cccc(O)c2)[C@H]1Cc1cccc(O)c1 | inactive | 
c1ccc(Oc2ccccc2)cc1 | inactive | 
C=CC(C)(O)CCC=C(C)C (stereo not given) | inactive | 
Clc1cc(Cl)c(-c2c(Cl)c(Cl)cc(Cl)c2Cl)cc1Cl | inactive | 
CS(=O)(=O)OCCCCOS(C)(=O)=O | inactive | 
CC(=O)Nc1ccc(C(=O)CCl)cc1 | inactive | 

Compound | outcome | AC50
CCCCN(CCCC)C(=O)N(CCCC)CCCC | inactive | 
CC(C)(C)CC(C)(C)c1ccc(OCCOCC[N+](C)(C)Cc2ccccc2)cc1 | inactive | 
Cc1cc(CCC(=O)OCCOCCOCCOC(=O)CCc2cc(C)c(O)c(C(C)(C)C)c2)cc(C(C)(C)C)c1O | inactive | 
CC1(C)C2=CCCC(C)(C)[C@]23CC[C@H]1C3 | inactive | 
CN(C)C(=O)Nc1ccc(Oc2ccc(Cl)cc2)cc1 | inactive | 
CCOC(=O)C(C#N)=C(c1ccccc1)c1ccccc1 | inactive | 8.14 µM (active)
COc1ccc(OC)c(N=Nc2c(O)ccc3ccccc23)c1 |  | 9.48 µM (active)
CC(=O)c1c(C)c([N+](=O)[O-])c(C(C)(C)C)c([N+](=O)[O-])c1C | inactive | 
CC(CN=Cc1ccccc1O)N=Cc1ccccc1O (stereo not given) | inactive | 
CC(C)(N=C=O)c1cccc(C(C)(C)N=C=O)c1 | inactive | 
CC=Cc1ccc(OCC)c(O)c1 | inactive | 
CCCCOC(=O)CCCCCCCC(=O)OCCCC | inactive | 
CCCCCCCCCCCCCCCC(=O)OC/C=C(C)/C=C/C=C(C)/C=C/C1=C(C)CCCC1(C)C |  | 20 µM (active)
C=C(C)[C@H]1CC=C(C)C(=O)C1 | inactive | 
C1=CC2C3C=CC(C3)C2C1 (stereo not given) | inactive | 
COc1ccc(CCN2CCC(Nc3nc4ccccc4n3Cc3ccc(F)cc3)CC2)cc1 | inactive | 
C=C(C)C(=O)OCC(CC)(COC(=O)C(=C)C)COC(=O)C(=C)C | inactive | 
CC1(C)CCC[C@]2(C)[C@H]3CCO[C@]3(C)CC[C@@H]12 |  | 14.6 µM (active) and 17.3 µM (active)
C[C@@H]1CCN(C(=O)[C@H](CCCN=C(N)N)NS(=O)(=O)c2cccc3c2NC[C@H](C)C3)[C@@H](C(=O)O)C1 | inactive | 
